Compounds with a hit are over-represented: about 3.5% of the library has one in this group of screens.
GPR151 activ: human GPR151 activation | Q8TDV0 | PathHunter beta-arrestin GPR151 cells, luminescence | activation, % at 11.2 µM | 650,000 tested, 1% active; in the data active = activation above about 4.9%
Target sequence (Q8TDV0 whole entry, looked up): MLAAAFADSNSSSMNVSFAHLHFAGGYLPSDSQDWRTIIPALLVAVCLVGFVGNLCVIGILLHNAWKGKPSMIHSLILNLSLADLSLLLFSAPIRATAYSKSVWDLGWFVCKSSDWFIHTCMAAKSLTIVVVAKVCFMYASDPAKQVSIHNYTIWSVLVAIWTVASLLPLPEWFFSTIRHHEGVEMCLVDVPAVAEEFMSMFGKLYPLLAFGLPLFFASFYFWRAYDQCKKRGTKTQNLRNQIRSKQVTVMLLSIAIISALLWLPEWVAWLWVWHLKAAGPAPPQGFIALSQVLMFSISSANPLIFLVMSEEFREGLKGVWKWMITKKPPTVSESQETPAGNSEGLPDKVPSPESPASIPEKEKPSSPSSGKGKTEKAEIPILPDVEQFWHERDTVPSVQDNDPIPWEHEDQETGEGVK
MITF inh: blocks human microphthalmia-associated transcription factor; O75030; AlphaScreen MITF homodimerization, bead proximity signal; inhibition, % at 2.6 µM; 650,000 tested, 0.91% active; AID 1259374; in the data active = inhibition above about 50%
FBW7 act: activators of human E3 ligase FBW7; Q969H0; AlphaScreen FBW7–phospho-cyclin E peptide binding, activator screen; normalized activity (activation), % at 26.1 µM; 650,000 tested, 0.13% active; AID 1259310; in the data active = normalized activity above about 1.9%;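 note: purified mutant Fbw7 with reduced substrate affinity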
TEAD-YAP block: TEAD-YAP interaction inhibition | HEK-TIYL cells, TEAD-Gal4/YAP UAS-luciferase luminescence | 640,000 tested, 1.4% active | inhibition, % at 9.12 µM; in the data active = inhibition above about 32%
MITF inh conf: confirmation of human MITF inhibitors. shares compounds with MITF inh. AlphaScreen MITF homodimerization, biotin/His-MITF beads. inhibition, % at 2.6 µM. 4,700 tested, 16% active;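 active = inhibition above a cutoff derived from the DMSO control wells, cut at about 28% in these data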;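 note: inhibitors lower the bead chemiluminescence by keeping MITF from dimerizing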
AlphaScreen DR: AlphaScreen optical interference, dose response counter-screen; shares compounds with MITF inh; AlphaScreen optical interference counterscreen, cell-free; IC50, µM; 480 tested, 6% active; AID 1259373; call rule not given here
AS interf ctr: counter-screen: compounds optically interfering with AlphaScreen | shares compounds with MITF inh | LysRS AlphaScreen counterscreen, signal interference, triplicate | inhibition, % at 2.6 µM | 4,700 tested, 7.6% active;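 active = inhibition above a cutoff derived from the DMSO control wells, cut at about 30% in these data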
Hits are given with their value; – = inactive; · = no result shown.

SMILES	GPR151 activ	MITF inh	FBW7 act	TEAD-YAP block	MITF inh conf	AS interf ctr	others
COc1ccc(OCC(O)CN2CCN(CCc3ccccn3)CC2)c(C(C)(C)C)c1 (centres undefined)	–	81	–	–	–	–
CC(=O)Nc1ccc(S(=O)(=O)N2CCN(C(=O)c3ccccc3)CC2)cc1	–	–	–	–	·	·
CCOC(=O)c1c(-c2ccc(OC)cc2)csc1NC(=O)CN1CCOCC1	–	71	–	–	–	–
COc1cc(C)ccc1OCCOCCN1CC(C)OC(C)C1 (centres undefined)	–	57	–	–	–	–
Cc1ccc(C(C)(C)C)c(OCCOCCn2cncn2)c1	–	77.9	–	–	–	–
O=C(CC1C(=O)NCCN1C/C=C/c1ccccc1)NCCCc1cccnc1 (centres undefined)	–	64	–	–	–	–
Cc1nc2ccccn2c1-c1csc(Nc2ccc(O)cc2)n1	–	–	–	–	·	·
CC(C)=CC(=O)Nc1nnc(Cc2ccccc2)s1	–	84	–	–	–	–
O=C(Nc1nn[nH]n1)C12CC3CC(C1)CC(c1ccccc1)(C3)C2	–	53	–	–	–	–
Nc1nc(NCCN2CCOCC2)nc2c1ncn2-c1ccsc1	–	–	–	–	·	·
NC(=O)CSc1ccc(C(N)=O)cc1[N+](=O)[O-]	–	63.7	–	–	38.8	–	AlphaScreen DR=–
CCOC(=O)/C=C/c1ccco1	–	–	–	–	·	·
Cc1ccc(-n2nc3c(c2NC(=O)COc2ccc(Cl)cc2Cl)CSC3)cc1	–	–	–	–	·	·
O=S(=O)(c1ccc2ccccc2c1)N1CCC(N2CCN(Cc3ccccc3)CC2)CC1	–	57	–	–	–	–
CN1CCN(C(=O)Cn2ncn3nc(-c4ccc(F)cc4)cc3c2=O)CC1	–	–	–	–	·	·
CCn1ccc(C(=O)Nc2nc(-c3ccccn3)cs2)n1	–	83	–	–	73	101
Cc1cc(C)nc(-n2nc(C)cc2C)n1	–	–	–	–	·	·
COc1ccc(/C=N/N=C2\NC(=O)C(CC(=O)Nc3ccc(C)cc3)S2)cc1 (centres undefined)	–	72.6	–	–	–	–
CCSc1nc(-c2ccccc2)ccc1C#N	–	–	–	–	·	·
COC(=O)c1ccc(CN2CCC(Cn3cnc4ccccc43)CC2)cc1	–	82	–	–	–	–
Cc1cc(N)c(O)c2ncccc12	–	81	–	–	104	101
CCOc1ccc(/C=C/C(=O)Nc2ccc(N3CCOCC3)cc2)cc1	–	87	–	–	–	–
CCCCNCC(=O)NN(c1ccccc1)c1ccccc1	–	–	–	–	·	·
COc1cc(NC(=O)[C@H](C)NC(=O)c2ccco2)c(OC)cc1NC(=O)c1ccccc1	–	–	–	–	·	·
CC1=CC(C)(C)N(C(=O)Nc2ccc(Cl)cc2)c2ccc(C)cc21	–	–	–	–	·	·
SMILES	GPR151 activ	MITF inh	FBW7 act	TEAD-YAP block	MITF inh conf	AS interf ctr	others
c1ccc2c(CN3CCN(Cc4ccncc4)CC3)cccc2c1	–	55	–	–	–	–
CCOC(=O)CC1=C(C(=O)OCC)C(c2c(Cl)cccc2Cl)C(C#N)=C(N)O1 (centres undefined)	–	–	–	–	·	·
CCOc1ccc(-n2cc(-c3ccccc3)c3c(Nc4ccc(OC)cc4)ncnc32)cc1	–	–	–	–	·	·
O=C1N=c2c(Br)cc(Br)cc2=C1c1[nH]c(=S)[nH]c1O	–	–	–	–	·	·
COCCNC(=O)c1ccccc1NC(=O)C(C)N(c1ccc(C)cc1)S(C)(=O)=O (centres undefined)	–	–	–	–	·	·
CCOc1cc(/C=N/N=C2\NC(=O)C(CC(=O)O)S2)ccc1OCc1ccc(F)cc1 (centres undefined)	–	–	–	–	·	·
COc1ccc(C2CC(=O)c3cnc(NC(=O)c4ccc(C)cc4)nc3C2)cc1 (centres undefined)	–	–	–	–	·	·
O=C(c1ccncc1)N1CCN(Cc2cccc(Cl)c2)CC1	–	73	–	–	–	–
O=C(c1cnc2ccccc2c1Nc1ccc(Cl)cc1)N1CCOCC1	–	–	–	–	·	·
C/C=C/c1ccc(OCCCCn2cncn2)c(OC)c1	–	55.0	–	–	–	–
CCCOc1ccc(N2C(=O)C3C4C=CC(O4)C3C2=O)cc1 (centres undefined)	–	–	–	–	·	·
COc1ccc(CN2CCN(Cc3ccco3)CC2)cc1OC	–	71	–	–	–	–
CCOCC(=O)N1CCC(Cn2cnc3cc(C)c(C)cc32)CC1	–	66	–	–	–	–
COc1ccccc1CCNS(=O)(=O)c1cn(C)c(=O)n(C)c1=O	–	–	–	–	·	·
COc1cc(CNc2nccn3c(-c4ccsc4)cnc23)cc(OC)c1OC	–	–	–	–	·	·
COC(=O)CN(c1ccc(C)cc1)S(=O)(=O)c1c(C)[nH]c(=O)[nH]c1=O	–	–	–	–	·	·
Cc1ccc(COc2ccc(/C=N/N=C3\NC(=O)C(CC(=O)O)S3)cc2)cc1 (centres undefined)	–	52.8	–	–	35.1	–	AlphaScreen DR=–
O=C(Cn1cnc2ccccc2c1=O)N1CCN(c2ccc(-c3ccccn3)nn2)CC1	–	116	–	–	112	101
NC(=O)CSc1nc2ccccc2n1CC(=O)N1CCOCC1	–	62	–	–	–	–
CC[C@@H]1NC(=O)[C@@H]2C[C@H](NC(=O)c3cc(F)cc(F)c3)CN2C1=O	–	–	–	–	·	·
O=C(N/C(=C/c1ccc(Cl)cc1)C(=O)N1CCOCC1)c1ccccc1	–	–	–	–	·	·
COC(=O)C(Cc1c[nH]c2ccccc12)NC(=O)C(C)C (centres undefined)	–	–	–	–	·	·
CCC(CC)C(=O)Nc1nnc(SCC(=O)NC2CCCC2)s1	–	61	–	–	–	–
Cc1nnc(CNC(=O)c2cnn(-c3ccccc3)c2C)o1	–	–	–	–	·	·
Oc1ccc(CNc2cccc(F)c2)c2cccnc12	–	62	–	55	98	100
SMILES	GPR151 activ	MITF inh	FBW7 act	TEAD-YAP block	MITF inh conf	AS interf ctr	others
COc1ccccc1/C=C1\C(=O)NN(c2ccc(Cl)cc2)C1=O	–	–	–	–	·	·
Cc1cc(Cl)c(OCCOCCN2CCOCC2)c(Br)c1	–	72	–	–	–	–
CC(=O)Nc1ccc(S(=O)(=O)N2CCN(Cc3ccccc3C(F)(F)F)CC2)cc1	–	70	–	–	–	–
COc1ccc(C(c2nnnn2C(C)C)N2CCN(c3ccccc3OC)CC2)cc1 (centres undefined)	–	–	–	–	·	·
Cc1ccc(/C=C/C(=O)O)cc1S(=O)(=O)N1CCCCCC1	–	–	–	–	·	·
CCCN1CCCc2cc(CCNS(=O)(=O)c3cccs3)ccc21	–	58.5	–	–	–	–
O=C(CSc1ccc2nnc(-c3cccs3)n2n1)NCc1ccc(F)cc1	–	–	–	–	·	·
O=C(Nc1ccc(N2CCOCC2)cc1)c1ccnc(NCCN2CCOCC2)c1	–	–	–	–	·	·
COc1cc(Nc2nccn3c(-c4cccc5ccccc45)cnc23)cc(OC)c1OC	–	–	–	–	·	·
CC(=O)Oc1ccccc1N1C(=O)c2ccc(Oc3cccc(N)c3)cc2C1=O	–	54	–	–	70	–	AlphaScreen DR=–

Assay outcomes (PubChem BioAssay)
